Results taken from the supplement of paper PMC6658780.
Structures can show the parent of a compound that is named as a salt. ± gives the standard deviation of the averaged measurements.

The molecules below were run on Escherichia coli ATCC BAA-2469 (assay: percent growth inhibition of drug alone vs DMSO control; higher = more growth inhibition). Details: antibiotic (0.125x MIC): none (0.1% DMSO); 7 µM.
Description: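 Prestwick drugs tested at 20 uM and 7 uM with an antibiotic at 0.125x MIC (16 mg/L when MIC >128 mg/L) against E. coli ATCC BAA-2469 (NDM-1) in CAMHB, 384-well plates, duplicate runs. Percent growth inhibition was computed from OD600 (24 h minus 0 h) relative to DMSO wells. Drug + DMSO-only wells are also given. […]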

SMILES	percent growth inhibition of drug alone [%]
NCC1(CC(=O)O)CCCCC1 [Gabapentin]	-0.379 ± 0.84
CN1[C@@H]2CC[C@H]1C[C@@H](OC(=O)C(CO)c1ccccc1)C2 (some centres not stated) [Atropine sulfate monohydrate]	1.11 ± 0.46
Oc1cc(Cl)ccc1Oc1ccc(Cl)cc1Cl [Triclosan]	103 ± 3.2
C[C@]12CC[C@H](O)C[C@@H]1CC[C@@H]1[C@@H]2CC[C@]2(C)C(=O)CC[C@@H]12 [Epiandrosterone]	-0.756 ± 0.88
O=C([O-])c1ccccc1-c1c2cc(Br)c(=O)cc-2oc2[c]([Hg+])c([O-])c(Br)cc12.[Na+].[Na+].[OH-] [Merbromin]	0.201 ± 1.7
O=C(CCCN1CCC2(CC1)C(=O)NCN2c1ccccc1)c1ccc(F)cc1 [Spiperone]	3 ± 1.4

Same assay, conditions: antibiotic (0.125x MIC): none (0.1% DMSO); 20 µM

SMILES	percent growth inhibition of drug alone [%]
NCC1(CC(=O)O)CCCCC1 [Gabapentin]	-1.41 ± 0.8
CN1[C@@H]2CC[C@H]1C[C@@H](OC(=O)C(CO)c1ccccc1)C2 (some centres not stated) [Atropine sulfate monohydrate]	-0.0722 ± 0.38
Oc1cc(Cl)ccc1Oc1ccc(Cl)cc1Cl [Triclosan]	107 ± 2.6
C[C@]12CC[C@H](O)C[C@@H]1CC[C@@H]1[C@@H]2CC[C@]2(C)C(=O)CC[C@@H]12 [Epiandrosterone]	1.48 ± 2.3
O=C([O-])c1ccccc1-c1c2cc(Br)c(=O)cc-2oc2[c]([Hg+])c([O-])c(Br)cc12.[Na+].[Na+].[OH-] [Merbromin]	38.2 ± 18
O=C(CCCN1CCC2(CC1)C(=O)NCN2c1ccccc1)c1ccc(F)cc1 [Spiperone]	2.07 ± 2.2
